Laboratory results taken from PubChem BioAssay.
Activity calls are given as the source filed them.

Assays:
[1] = small molecules captured by biotinylated probe aFSTL3 – biochemical, small-molecule microarray, fluorescence 635/667, stem cell growth factor project, primary screen (AID 1064); details: higher = more signal;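 note: measures binding of the biotinylated anti-FSTL3 antibody to printed compounds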
[2] = binders from COS7 lysate, DM2A8 probe, primary screen, torsin A project, cell lysate, small-molecule microarray, fluorescence 635/667 (AID 1065); details: higher = more signal, COS7 lysate expressing mutant human TOR1A
[3] = small molecules captured by biotinylated probe aFGF2 – biochemical, small-molecule microarray, fluorescence 635/667, stem cell growth factor project, primary screen (AID 1067); details: higher = more signal;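 note: measures binding of biotinylated aFGF2 protein to printed compounds on slides; z-score merges feature fluorescence and signal-to-noise across triplicate slides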
[4] = small molecules captured by biotinylated probe aFGF10 – biochemical, small-molecule microarray, fluorescence 635/667, stem cell growth factor project, primary screen (AID 1071); details: higher = more signal;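 note: score merges 667 nm spot intensity and signal to noise from triplicate slides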
[5] = biological target: Neurogenic locus notch homolog protein 2 (Homo sapiens) (UniProt Q04721); test: small molecules binding Notch2 protein – biochemical, small-molecule microarray, 635 nm fluorescence, stem cell growth factors, primary screen (AID 1073); details: higher = more signal
Sequence of Neurogenic locus notch homolog protein 2 (Homo sapiens) (Q04721 whole entry, looked up, canonical isoform): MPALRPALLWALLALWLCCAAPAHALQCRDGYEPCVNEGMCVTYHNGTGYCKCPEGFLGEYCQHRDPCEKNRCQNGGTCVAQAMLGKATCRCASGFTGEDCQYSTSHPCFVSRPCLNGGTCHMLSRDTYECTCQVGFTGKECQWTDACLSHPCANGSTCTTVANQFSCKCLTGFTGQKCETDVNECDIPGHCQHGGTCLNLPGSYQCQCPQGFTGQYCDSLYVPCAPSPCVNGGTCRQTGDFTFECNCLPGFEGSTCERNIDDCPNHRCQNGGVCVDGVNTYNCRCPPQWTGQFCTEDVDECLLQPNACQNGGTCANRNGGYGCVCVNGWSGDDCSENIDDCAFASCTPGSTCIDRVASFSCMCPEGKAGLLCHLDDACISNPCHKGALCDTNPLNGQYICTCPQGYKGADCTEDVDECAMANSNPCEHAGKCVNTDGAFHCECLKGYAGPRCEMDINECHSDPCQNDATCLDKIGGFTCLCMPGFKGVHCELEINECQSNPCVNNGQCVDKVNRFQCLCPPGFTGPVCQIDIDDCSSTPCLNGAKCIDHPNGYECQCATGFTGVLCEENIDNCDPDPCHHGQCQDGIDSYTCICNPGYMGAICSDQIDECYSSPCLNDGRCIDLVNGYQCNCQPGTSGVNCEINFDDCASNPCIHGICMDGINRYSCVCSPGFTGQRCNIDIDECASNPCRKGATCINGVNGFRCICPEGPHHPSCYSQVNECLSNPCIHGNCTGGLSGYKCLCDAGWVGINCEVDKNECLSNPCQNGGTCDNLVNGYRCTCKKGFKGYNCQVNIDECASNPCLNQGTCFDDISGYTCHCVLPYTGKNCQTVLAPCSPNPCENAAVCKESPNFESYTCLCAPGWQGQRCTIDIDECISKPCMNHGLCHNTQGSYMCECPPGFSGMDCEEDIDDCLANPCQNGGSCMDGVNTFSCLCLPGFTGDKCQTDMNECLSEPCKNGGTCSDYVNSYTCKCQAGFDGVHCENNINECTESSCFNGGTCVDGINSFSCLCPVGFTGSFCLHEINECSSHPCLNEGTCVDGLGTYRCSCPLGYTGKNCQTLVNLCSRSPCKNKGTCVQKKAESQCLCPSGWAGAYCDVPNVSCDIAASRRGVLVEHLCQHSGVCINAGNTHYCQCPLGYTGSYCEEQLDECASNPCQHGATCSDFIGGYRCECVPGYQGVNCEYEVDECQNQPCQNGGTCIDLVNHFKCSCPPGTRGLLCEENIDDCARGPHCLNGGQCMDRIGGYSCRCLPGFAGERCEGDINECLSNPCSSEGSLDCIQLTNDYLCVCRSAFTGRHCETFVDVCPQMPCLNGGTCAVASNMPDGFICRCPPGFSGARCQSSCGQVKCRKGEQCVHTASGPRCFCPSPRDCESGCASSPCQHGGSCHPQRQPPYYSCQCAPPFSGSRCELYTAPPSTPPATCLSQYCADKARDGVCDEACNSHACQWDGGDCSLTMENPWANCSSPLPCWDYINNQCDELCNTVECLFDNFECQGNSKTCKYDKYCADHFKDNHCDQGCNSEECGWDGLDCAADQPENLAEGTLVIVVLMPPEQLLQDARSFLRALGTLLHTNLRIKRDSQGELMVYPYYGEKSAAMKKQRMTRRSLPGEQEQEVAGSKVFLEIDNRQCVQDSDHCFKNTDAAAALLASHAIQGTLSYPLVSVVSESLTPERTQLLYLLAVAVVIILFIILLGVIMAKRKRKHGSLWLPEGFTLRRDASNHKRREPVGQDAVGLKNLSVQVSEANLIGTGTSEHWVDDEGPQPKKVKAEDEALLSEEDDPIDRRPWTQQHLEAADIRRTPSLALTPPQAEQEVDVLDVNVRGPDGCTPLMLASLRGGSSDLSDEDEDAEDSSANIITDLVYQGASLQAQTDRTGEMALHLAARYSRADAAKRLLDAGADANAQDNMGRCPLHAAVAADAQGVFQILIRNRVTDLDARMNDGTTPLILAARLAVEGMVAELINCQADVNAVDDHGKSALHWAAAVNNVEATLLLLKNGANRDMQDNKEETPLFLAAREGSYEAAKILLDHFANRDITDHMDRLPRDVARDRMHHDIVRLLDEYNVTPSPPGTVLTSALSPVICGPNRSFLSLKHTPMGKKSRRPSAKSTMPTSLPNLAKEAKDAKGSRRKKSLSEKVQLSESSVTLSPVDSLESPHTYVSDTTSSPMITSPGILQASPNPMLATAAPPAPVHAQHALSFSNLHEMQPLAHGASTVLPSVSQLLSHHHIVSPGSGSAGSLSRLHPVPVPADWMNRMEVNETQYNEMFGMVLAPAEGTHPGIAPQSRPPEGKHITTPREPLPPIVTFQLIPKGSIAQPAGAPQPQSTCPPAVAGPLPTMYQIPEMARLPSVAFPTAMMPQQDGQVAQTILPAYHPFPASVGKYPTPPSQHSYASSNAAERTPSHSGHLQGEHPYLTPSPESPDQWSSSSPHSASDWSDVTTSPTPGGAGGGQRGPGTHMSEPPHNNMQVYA

[6] = biological target: Pro-neuregulin-1, membrane-bound isoform (Homo sapiens) (UniProt Q02297); test: small molecules binding neuregulin-1 protein – biochemical, small-molecule microarray, fluorescence 635/667, psychiatric disease protein project, primary screen (AID 1075); details: NRG1 binding, 635 nm fluorescence, higher = more signal;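 note: score combines 667 nm spot fluorescence with signal to noise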
Sequence of Pro-neuregulin-1, membrane-bound isoform (Homo sapiens) (Q02297 whole entry, looked up, the tested form may be a part, canonical isoform): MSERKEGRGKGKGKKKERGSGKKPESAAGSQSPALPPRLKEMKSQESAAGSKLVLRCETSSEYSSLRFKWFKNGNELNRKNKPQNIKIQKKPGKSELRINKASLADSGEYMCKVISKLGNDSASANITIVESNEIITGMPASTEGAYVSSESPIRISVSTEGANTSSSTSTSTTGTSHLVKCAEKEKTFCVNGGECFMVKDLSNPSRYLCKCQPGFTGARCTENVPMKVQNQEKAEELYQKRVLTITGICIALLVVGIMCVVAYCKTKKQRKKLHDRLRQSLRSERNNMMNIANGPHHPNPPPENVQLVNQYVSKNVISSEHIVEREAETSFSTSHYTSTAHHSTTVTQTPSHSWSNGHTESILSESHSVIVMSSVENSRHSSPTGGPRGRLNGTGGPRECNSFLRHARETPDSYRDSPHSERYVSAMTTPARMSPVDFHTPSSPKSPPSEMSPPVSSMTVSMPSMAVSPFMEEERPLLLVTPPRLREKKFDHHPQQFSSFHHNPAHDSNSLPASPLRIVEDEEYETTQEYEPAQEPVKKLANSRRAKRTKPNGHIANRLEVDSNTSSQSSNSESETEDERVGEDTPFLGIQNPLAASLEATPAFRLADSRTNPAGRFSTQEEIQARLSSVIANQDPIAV

[7] = system: Neuregulin-1 EGF-like domain; test: small molecules binding NRG1 EGF domain – biochemical, small-molecule microarray, 635 nm fluorescence, primary screen (AID 1081); details: higher = more signal;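 note: binding of the protein to compounds printed on small-molecule microarray slides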
[8] = FRG1 expression reporter modulators in myotubes – cell-based, C2C12 myotubes, firefly/Renilla luciferase, luminescence, FRG1 inhibition for FSHD, primary screen (AID 1084); details: FRG1 promoter luciferase, higher = more signal, called active from +8 up or from −8 down
[9] = small molecules captured by biotinylated probe aFST – biochemical, small-molecule microarray, fluorescence 635/667, stem cell growth factor project, primary screen (AID 1086); details: higher = more signal;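 note: score merges 667 nm fluorescence with signal-to-noise of each printed compound spot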
[10] = binders of probe aHhip on microarray, primary screen, stem cell growth factor project, biochemical, small-molecule microarray, fluorescence 635/667 (AID 1087); details: higher = more signal;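 note: score merges spot fluorescence at 667nm with spot signal to noise ratio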

SMILES	composite z-score [1]	composite z-score [2]	composite z-score [3]	composite z-score [4]	composite z-score [5]	composite z-score [6]	composite z-score [7]	z-score [8]	composite z-score [9]	composite z-score [10]
COc1ccc(CCNC(=O)[C@@H]2c3ccccc3C(=O)N(Cc3ccccc3C(F)(F)F)[C@H]2c2ccc(CO)cc2)cc1	0.114	1.02	0.0292	0.0105	-0.354	1.2	0.472	-0.646 (inactive)	-0.211	-0.134
NC(=O)NCC#Cc1ccc2c(c1)[C@]1(C(=O)N2)[C@H](c2ccc(OCCO)cc2)N2[C@H](c3ccccc3)[C@H](c3ccccc3)OC(=O)[C@H]2[C@@H]1C(=O)N1CCCCCCC1	3.57	0.48	0.943	1.2	1.53	1.74	0.955	-0.154 (inactive)	3.04	3.79
CC(C)=CCCC(C)=CC(O)C1C=CC2C(=O)N(c3ccccc3)C(=O)C2N1Nc1ccc([N+](=O)[O-])cc1 (stereo not given)	-0.265	0.148	0.0159	0.344	1.59	1.64	1.28	-1.01 (inactive)	0.852	-0.0237
COc1ccc([Si](C)(C)[C@H]2[C@H](CC(=O)N3CCC[C@H]3CO)O[C@@]3(C(=O)N(Cc4ccc(N5C(=O)c6cccc7cccc5c67)cc4)c4ccccc43)[C@@H]2C)cc1	-0.276	0.623	-0.071	0.751	0.517	0.916	0.804	-4.19 (inactive)	0.361	-0.221
C=CC[C@]1(C(=O)N2CCOCC2)N=C(c2ccc(OCCCO)cc2)O[C@H]1c1ccccc1CN=[N+]=[N-]	-0.0635	1.3	0.103	1.04	1.54	1.77	1.3	-1.34 (inactive)	1.99	0.28
C[C@H]1ON(c2ccccc2)[C@@H](c2ccccc2)[C@@H]1C(=O)N1C(=O)OC[C@@H]1c1ccccc1	-0.331	-0.111	-0.019	0.602	0.527	0.211	0.656	0.84 (inactive)	0.0477	-0.374
OCCCC1=CC(c2cccs2)N(Cc2cccc(OC(F)(F)F)c2)CC1 (stereo not given)	-0.24	-0.487	-0.11	-0.331	-0.763	-0.222	0.44	0.67 (inactive)	-0.941	0.0401
COCCOC(=O)N1C(=O)[C@@]2(c3ccccc31)[C@H](c1ccc(OCCO)cc1)N1[C@H](c3ccccc3)[C@H](c3ccccc3)OC(=O)[C@H]1[C@@H]2C(=O)NC[C@H](O)c1ccccc1	-0.115	0.537	0.0276	0.228	0.614	1.52	1.35	-1.51 (inactive)	0.576	-0.0753
O=C1N(Cc2ccccc2)c2ccccc2[C@H]2OC(c3ccc(OCCCO)cc3)=N[C@@]12CCS(=O)(=O)c1ccccc1	0.149	0.527	0.11	0.951	0.931	1.76	1.28	-1.25 (inactive)	0.574	0.167
C=CCC(OC(C)=O)[C@@H]1[C@@H](N(Cc2ccc(-c3ccccc3)cc2)C(=O)c2cccc3ccccc23)c2cc(OCCCO)ccc2N1C(=O)c1ccc2ccccc2n1 (stereo not given in full)	-0.0204	0.113	-0.102	-0.0251	0.127	0.152	-0.669	-1.45 (inactive)	0.294	0.0373
C=CCC(OC(C)=O)[C@@H]1[C@@H](N(Cc2ccc(-c3cccc(C(F)(F)F)c3)o2)C(=O)c2cccc3ccccc23)c2cc(OCCCO)ccc2N1C(=O)c1ccc(-c2ccccc2)cc1 (stereo not given in full)	-0.188	0.0536	-0.12	-0.212	-0.628	0.0252	-0.908	-0.579 (inactive)	0.123	0.0749
CO[C@H]1O[C@H](CO)[C@@H](OC(=O)Nc2cccc(F)c2)[C@H](OC(=O)Nc2ccc3c(c2)OCO3)[C@H]1OC(=O)Nc1ccc2c(c1)OCO2	-0.382	0.755	0.0094	0.358	0.893	0.958	1.17	6.24 (inactive)	-0.253	-0.201
C=C(/C(=C/C[C@@H](OC(=O)c1ccncc1)c1ccccc1OCCO)c1cnc2ccccc2c1)C(C)C	-0.108	0.707	0.0401	1.14	1.5	1.23	1.2	-3.75 (inactive)	-0.177	0.144
C=CCN1C(=O)[C@@]2(O[C@@H](CCn3cc([C@H](O)c4ccccc4)nn3)[C@H]([Si](C)(C)c3ccc(OC)cc3)[C@H]2C)c2cc(NC(=O)c3ccc(OC)cc3)ccc21	0.027	0.321	0.0084	0.0737	0.147	0.56	0.531	-1.36 (inactive)	0.101	0.185
CC(=O)NCCCC[C@@H]1NC(=O)[C@H]2C[C@@H](C(=O)NCCCCCN)[C@@H](c3cccc(OCCO)c3)N2C1=O	-0.0485	0.107	0.0661	0.792	0.831	1.09	0.581	-0.549 (inactive)	0.547	0.758
COC(=O)[C@@]1(Cc2ccc(F)cc2)[C@@H]2[C@@H](CC(=O)[C@H]2CC(=O)C(=O)N2CCCC2)CN1C(=O)c1ccccc1	0.664	-0.196	0.0255	0.56	1.71	1.85	1.12	2.38 (inactive)	1.61	-0.24

SMILES	composite z-score [1]	composite z-score [2]	composite z-score [3]	composite z-score [4]	composite z-score [5]	composite z-score [6]	composite z-score [7]	z-score [8]	composite z-score [9]	composite z-score [10]
Cc1ccc(S[C@]2(C(=O)NCCN3CCOCC3)CC(=O)N(C3Cc4ccccc4C3)[C@@H]2c2ccc(CO)cc2)cc1	-0.108	1.32	-0.0825	-0.168	-0.746	1.72	1.27	-0.611 (inactive)	0	-0.0994
COC(=O)[C@@]1(Cc2ccccc2)[C@H]2c3cc(C(=O)N(C)C)n(Cc4ccc(O)c(OC)c4)c3C[C@H]2CN1C(=O)c1ccccc1	0.709	1.36	0.0487	0.523	1.56	0.934	1.24	3.26 (inactive)	1.91	2.58
C/C=C/[C@@H](CCn1cc([C@H](O)c2ccccc2)nn1)[Si](C)(C)c1ccc(OC)cc1	0.683	1.28	-0.0462	-0.135	-1.5	1.29	0.96	-1.41 (inactive)	-1.12	-0.236
COc1cc(C(O)C2C=CC3C(=O)N(C)C(=O)C3N2NC(=O)OC(C)(C)C)cc(OC)c1OC (stereo not given)	0.425	-0.27	0.265	0.469	1.38	2.13	1.38	-0.167 (inactive)	0.935	0.122
COc1ccc([Si](C)(C)[C@H]2[C@H](CCn3cc(CCO)nn3)O[C@@]3(C(=O)N(Cc4cccc(N5C(=O)c6cccc7cccc5c67)c4)c4ccccc43)[C@@H]2C)cc1	-0.201	0.603	-0.105	0.906	0.45	0.772	0.862	-3.54 (inactive)	0.395	1.55
O=C1OCCC=C[C@H]2OC34C=CCN(Cn5nnc6ccccc65)C(=O)[C@H]3N(CCCCCO)C(=O)[C@@H]4C12 (stereo not given in full)	0.122	1.66	-0.176	-0.328	-0.407	2.18	1.48	-0.21 (inactive)	-0.118	-0.306
[N-]=[N+]=NCc1ccccc1[C@H]1OC(c2ccc(OCCCO)cc2)=N[C@@]1(Cc1ccccc1N=[N+]=[N-])C(=O)NCCN1CCOCC1	0.0233	0.0401	0.14	0.981	1.61	1.49	1.1	0.342 (inactive)	1.21	0.113
CCN(CC)c1ccc(N2CC=CC34O[C@@H]5/C=C\CCCOC(=O)C5[C@H]3C(=O)N(CCCCCCO)[C@@H]4C2=O)cc1 (stereo not given in full)	0.272	-0.305	-0.119	-0.964	-0.946	1.63	0.709	-0.489 (inactive)	-0.958	-0.271
Cc1ccc(S[C@]2(C(=O)NCC(C)C)CC(=O)N(C3CCCCC3)[C@@H]2c2ccc(CO)cc2I)cc1	-0.25	0.0044	0.062	0.384	0.939	1.42	1.03	-2.29 (inactive)	0.0997	-0.166
COc1ccccc1CN1C(=O)c2ccccc2[C@](Cc2ccccc2I)(C(=O)NCCN2CCOCC2)[C@@H]1c1ccc(CO)cc1	-0.291	0.148	0.103	0.479	1.37	1.39	1.3	-3.32 (inactive)	1.08	-0.189
O=[N+]([O-])c1ccc(C[n+]2ccc(-c3ccc(CO)cc3)cc2)o1	-0.217	0.239	-0.0266	0.165	1.29	1.52	0.373	-0.721 (inactive)	0.273	0.0373
C=C(C)[C@@H]1CC=C(C(O)C2C=CC3C(=O)N(C4CCCCC4)C(=O)C3N2Nc2ccc(OC)cc2)CC1 (stereo not given in full)	-0.128	0.103	0.156	0.594	1.45	1.2	1.02	0.0512 (inactive)	1.32	-0.41
C[N+](C)(C)CCCCCCNC(=O)[C@H]1C[C@H]2C(=O)N3CCC[C@H]3C(=O)N2[C@H]1c1cccc(OCCO)c1	-0.238	2.05	0.0111	0.573	0.761	0.577	1.42	4.55 (inactive)	0.301	0.154
O=C1O[C@H](c2ccccc2)[C@H](c2ccccc2)N2[C@H]1[C@@H](C(=O)NC[C@H](O)c1ccccc1)[C@]1(C(=O)Nc3ccccc31)[C@H]2c1ccccc1OCCO	0.0095	0.142	-0.0024	0.555	0.0225	0.851	1.2	-1.13 (inactive)	-0.821	-0.445
CN1C(=O)C2C=CC(C(O)c3ccc(F)cc3)N(N3CCCCC3)C2C1=O (stereo not given)	1.1	1.72	0.344	0.139	1.44	1.17	1.19	0.532 (inactive)	0.713	0.0274
O=C1C2C=CC(C(O)c3cccc4ccccc34)N(Nc3ccccc3)C2C(=O)N1c1ccccc1 (stereo not given)	-0.0673	0.113	0.127	0.822	1.61	1.89	1.19	-1.41 (inactive)	1.55	-0.261
